This is an account of results in PubChem BioAssay (NCATS).

A number with no mark means an inactive call. Active and inactive are the calls of the source. No rule for the calls is given here.
Potency is read from the fitted curve at half-maximal effect.

This assay has as its system HIV-1 nucleocapsid protein NCp7 (binding to TG oligonucleotide). Briefly: HIV Nucleocapsid (AID 346).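 Also: potency is for inhibitors that block NC binding and lower polarization.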 To be noted: HIV-1 NC / fluorescein-TGTGTGTG probe, fluorescence polarization. In outline: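 NCp7 100 nM + fluorescein TG4xF 10 nM; Hepes pH 7.5/250mM NaCl/1uM ZnCl2/0.004% PEG 20000; 1 hr RT; FP, 45 s exposure; oligo-only wells as negative control.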
Take `COc1ccc2[nH]cc(CCNc3nc(-c4cccc(C#N)c4)nc4ccccc34)c2c1`: the Potency is more than 20 µM.

With `CN1CCN(c2ncc3ncc(=O)n(Cc4ccc(F)cc4)c3n2)CC1`, the Potency is more than 20 µM.

For `CC(=O)N1CCC2(CC1)CCN(c1ncccn1)CC2`, the Potency is more than 20 µM.

As to `COc1cccc(-c2nc(NCc3cnc(C)cn3)c3ccccc3n2)c1`, the Potency was more than 20 µM.

As for `c1ncc(-c2ccoc2)c(NC2CC2)n1`, the Potency was more than 20 µM.

`CC(C)CN1CC[C@@]2(CCCN(S(=O)(=O)c3ccccc3)C2)C1`: the Potency was more than 20 µM.

As to `Cn1cccc1C(=O)N1CCC2(CC1)CCN(c1ccccn1)CC2`, the Potency is more than 20 µM.

On to `FC(F)(F)c1ccccc1-c1nccc(NCc2ccccc2)n1`, for which the Potency is more than 20 µM.

`COc1ccccc1CNc1ncnc2ccc(-c3cccnc3)cc12`: the Potency is more than 20 µM.

For the compound `Cn1c(=O)c(-c2ccc(Cl)cc2)nc2cnc(Nc3ccccc3)nc21`, the Potency is more than 20 µM.

For the compound `CNc1cc(-c2ccccc2C(F)(F)F)ncn1`, the Potency was more than 20 µM.

As to `O=c1cnc2cnc(Oc3cccc(Cl)c3)nc2n1C[C@H]1CCCO1`, the Potency was more than 20 µM.

In the case of `COc1cccc(Nc2ncc3nc(-c4cc(F)cc(F)c4)c(=O)n(C4CC4)c3n2)c1`, the Potency was more than 4 µM.

Regarding `CN(C)c1ncc2ncc(=O)n(C3CC3)c2n1`, the Potency is more than 20 µM.

For the compound `O=C(c1cc(C(F)(F)F)cc(C(F)(F)F)c1)N1CCC2(CC1)CCN(c1ccccn1)CC2`, the Potency is more than 20 µM.

For `CS(=O)(=O)Nc1cccc(-c2ccc3ncnc(NCc4cccs4)c3c2)c1`, the Potency was more than 20 µM.

Turning to `Cc1nc2cnc(Oc3ccccc3)nc2n(-c2ccccc2)c1=O`, the Potency is more than 20 µM.

Regarding `COc1ccccc1-c1cncnc1NCCc1cnc[nH]1`, the Potency is more than 20 µM.

`O=C(c1csnn1)N1CCC[C@@]2(CCN(Cc3cc(C(F)(F)F)cc(C(F)(F)F)c3)C2)C1`: the Potency was more than 20 µM.

On to `O=c1c(-c2ccccc2)nc2cnc(Nc3ccccc3)nc2n1Cc1cccs1`, for which the Potency was more than 20 µM.

Turning to `FC(F)(F)c1ccccc1-c1nc(NCc2cccs2)c2ccccc2n1`, the Potency is more than 20 µM.

For the compound `CN(C)C(=O)c1ccc(-c2nc(Nc3ccc(F)cc3)c3ccccc3n2)cc1`, the Potency was more than 20 µM.

`N#Cc1ccc(CN2CC[C@@]3(CCCN(C(=O)c4cnccn4)C3)C2)cc1`: the Potency was more than 20 µM.

For `CC(=O)N1CCC2(CCCN(c3cccc(-c4ccccc4)c3)C2)CC1`, the Potency is more than 20 µM.

For the compound `COc1ccc(CNc2ncncc2-c2ccoc2)c(OC)c1`, the Potency is more than 20 µM.

For `COc1ccccc1-c1nccc(Nc2ccc(F)cc2)n1`, the Potency is more than 20 µM.

With `CS(=O)(=O)N1CCC2(CCCN(Cc3ccc(C#N)cc3)C2)CC1`, the Potency was more than 20 µM.

Consider `O=C(Nc1cccc(F)c1)N1CC[C@@]2(CCCN(C(=O)c3ccco3)C2)C1`, for which the Potency is more than 20 µM.

On to `Cn1c(=O)c(-c2cc(F)cc(F)c2)nc2cnc(Oc3cccc(Cl)c3)nc21`, for which the Potency is more than 20 µM.

Consider `c1ccc(CNc2nc(-c3ccoc3)nc3ccccc23)cc1`, for which the Potency was more than 20 µM.

As for `COCCn1c(=O)c(-c2ccc(Cl)cc2)nc2cnc(N3CCNCC3)nc21`, the Potency was more than 20 µM.

As to `COCCn1c(=O)c(-c2cccs2)nc2cnc(Oc3ccc(OC)cc3)nc21`, the Potency was more than 20 µM.

For the compound `O=C(c1cnccn1)N1CCC2(CC1)CCN(C(c1ccccc1)c1ccccc1)CC2`, the Potency was more than 20 µM.

With `COc1ncc2nc(CCc3ccccc3)c(=O)n(CCc3ccccc3)c2n1`, the Potency is more than 20 µM.

Take `N#CCCn1c(=O)c(-c2cc(F)cc(F)c2)nc2cnc(OCc3ccccc3)nc21`: the Potency is more than 20 µM.

For the compound `COc1ccc(-n2c(=O)c(-c3cccs3)nc3cnc(Nc4ccccc4)nc32)cc1`, the Potency is 4.01 µM (active).

Regarding `N#CCCn1c(=O)c(-c2cccc(C#N)c2)nc2cnc(Oc3ccccc3)nc21`, the Potency is more than 20 µM.

Turning to `Cc1cnc(CNc2cc(-c3cccnc3)ncn2)cn1`, the Potency was more than 20 µM.

As for `c1ccc(Nc2ncnc3ccc(-c4cccnc4)cc23)cc1`, the Potency was more than 20 µM.
